IP6K1 inhibitor = Primary qHTS assay for small molecule inhibitors of Inositol hexaphosphate kinase 1 (IP6K1) | Inositol hexakisphosphate kinase 1 (Homo sapiens), Q92551 | activity change, % (series mostly up to about 58 µM) | AID 1645851, 2021 | hit rate 0.81% among 140,000 | IP6K1 kinase, ADP-Glo luminescence, 2 h; hits give low values; in the data active = activity change below about -25%
Target sequence (Q92551 whole entry, looked up): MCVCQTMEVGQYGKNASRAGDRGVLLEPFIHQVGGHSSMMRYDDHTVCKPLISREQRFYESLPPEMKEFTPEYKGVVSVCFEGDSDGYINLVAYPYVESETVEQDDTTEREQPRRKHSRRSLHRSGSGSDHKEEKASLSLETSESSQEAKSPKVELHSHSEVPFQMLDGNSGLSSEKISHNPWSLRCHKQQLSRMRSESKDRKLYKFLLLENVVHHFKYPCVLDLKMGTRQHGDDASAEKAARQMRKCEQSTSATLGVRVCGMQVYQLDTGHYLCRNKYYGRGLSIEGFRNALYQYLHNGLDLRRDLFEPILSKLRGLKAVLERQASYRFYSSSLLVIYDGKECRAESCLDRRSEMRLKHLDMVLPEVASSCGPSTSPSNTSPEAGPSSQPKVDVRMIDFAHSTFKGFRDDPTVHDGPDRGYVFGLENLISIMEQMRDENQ
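ADP-Glo luminescence measures ADP made by human IP6K1 during a 2 h RT reaction with ATP/IP6 (mix at 1.3 mM/130 uM); top library doses 57.5 and 19.1 uM final.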
SNCA expr inhib = Primary qHTS assay for inhibitors of alpha-synuclein gene (SNCA) expression | HEK-293 SNCA-luciferase knock-in, luminescence, 24 h | Potency, µM (highest dose often 57.2 µM), hits mostly inhibitors | hit rate 0.17% among 140,000; also: nearly all actives have a fitted effect of over 45% in size
HEK293 viab = GF-AFC viability counterscreen for inhibitors of alpha-synuclein gene (SNCA) expression. HEK-293-SNCA-luc viability, GF-AFC fluorescence, 24 h. Potency, µM (doses to about 57.1 µM), actives largely listed as cytotoxic. hit rate 0.12% among 150,000. AID 1671193, 2021; also: nearly all actives have a fitted effect of over 30% in size
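HEK-293-SNCA-luc cells (1500/well) plated 24 h, then exposed 24 h to a dilution series; GF-AFC added 30 min at 37C, fluorescence 405/540 nm; normalised to medium-only and DMSO wells, Hill fit.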
GPT2 inhibitor = Primary qHTS assay for inhibitors of Glutamate pyruvate transaminase 2 (GPT2). Alanine aminotransferase 2 (Homo sapiens), Q8TD30. Recombinant GPT2, coupled pyruvate oxidase/HRP Amplex Red fluorescence. Potency, µM (titrated, usually from 57.7 µM), hits mostly inhibitors. hit rate 0.25% among 100,000; also: nearly all actives have a fitted effect of over 60% in size
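Fluorescence of coupled pyruvate oxidase/HRP/Amplex Red system (50uM Amplex, 30 min, dark) reports pyruvate formed by GPT2. Enzyme reaction: 10ng/uL GPT2, 2mM L-alanine, 250uM a-KG, 30 min room temperature, pH 7.5; 50uM AOA control.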
IP6K1 conf = Confirmatory qHTS assay for small molecule inhibitors of Inositol hexaphosphate kinase 1 (IP6K1). shares compounds with IP6K1 inhibitor. recombinant IP6K1 kinase, ADP-Glo luminescence, 2 h. Potency, µM (highest dose often 49 µM), usual class: inhibitors. hit rate 13% among 1,200; also: nearly all actives have a fitted effect of over 65% in size
Numbers stand for hits; n = inactive; u = inconclusive; x = no result given; [ ] = dose if it differs, or a comment. The list is not random: actives were taken first. Their share in the collection is about 1%. Unless noted, calls follow the shape of the dose curve; as a rule, active = well fitted curve in the direction sought with a large enough effect; inconclusive = small, poorly fitted or top-dose-only effect, or another doubt; inactive = no such curve, though single readings can be large; an effect the other way counts as inactive or inconclusive.

SMILES	IP6K1 inhibitor	SNCA expr inhib	HEK293 viab	GPT2 inhibitor	IP6K1 conf
CC(=O)NC1(C)CCN(Cc2ccc(-c3ccccc3OCc3ccccc3)cc2)C1 (centres undefined)	n	n	n	n	x
CCCCCCCCOc1ccccc1C(=O)Nc1ccc(C(=O)OCC[N+](C)(CC)CC)cc1	-37	n	u	n	u
CC(C)Nc1ccc2nnc(-c3ccc(F)cn3)n2n1	-26	n	n	n	n
COc1ccccc1N1CCN(CCC(=O)N(C)Cc2ccccc2)CC1=O	n	n	n	n	x
Oc1ccc(NCc2ccc(OCc3ccccc3)cc2)cc1	n	n	n	x	x
CCCOc1ccc(C2C(=O)N(C3CCCCC3)CC(=O)N2CCC2=CCCCC2)cc1OC (centres undefined)	n	n	n	x	x
Cc1cccc(-c2cccc(CN3CCC(NC(=O)c4ccccc4C)CC3)c2)c1	n	n	n	n	x
C=CCOc1c(OC)ccc2c1CN(Cc1ccco1)C(=O)CCN2CC(O)Cc1ccccc1 (centres undefined)	n	x	x	x	x
O=Cc1cccc(-c2ccccc2F)c1	-29	n	n	n	u
Cc1nn2c(c1-c1ccccc1-c1ccccc1)N(Cc1cccc(O)c1)CCC2	n	u	u	n	x
O=C(c1ccccc1OCC1CCCN(Cc2c[nH]c3ccccc23)C1)N1CCCCC1 (centres undefined)	n	n	n	n	x
CCOc1ccc(CN2CCN(Cc3ccc4c(c3)c3ccccc3n4CC)CC2)cc1	-32	n	n	x	n
O=C(NCC1CC1)c1ccc2nnc(C3CCCC3)n2c1	n	n	n	n	x
COc1ccc2nc(N3CCN(C(=O)CS(=O)(=O)c4ccc(C)cc4)CC3)sc2c1	-29	n	n	x	n
COCCN1CCCC[C@]2(C[C@H](CO)[C@H](c3ccccc3)N2C(=O)OCC(C)C)C1=O	n	x	x	x	x
COc1ccc(CN2CC(COc3ccccc3)Oc3ncccc3[S+]2(=O)[O-])cc1 (centres undefined)	n	n	n	n	x
CCN1CCN(Cc2ccc(NC(=O)c3ccc(C)c(NC(=O)c4cncc(-c5cccs5)c4)c3)cc2C(F)(F)F)CC1	n	x	u	n	x
CN(C)C/C=C/C(=O)Nc1cccc(C(=O)Nc2ccc(Nc3nccc(-c4cccnc4)n3)cc2)c1	-29	x	u	u	u
COc1cc(C(C)C)c(Oc2cnc(N)nc2N)cc1I	-29	x	n	n	u
CN(C)c1cc(=O)c2ccnc(-c3cccc(CO)c3)c2o1	-25	n	n	n	n
O=C(Nc1ccc(N2CCN(c3ccc(F)cc3)CC2)c(C(=O)O)c1)c1cccs1	-27	n	n	x	u
O=C(NC1CC1)c1cc(-c2ccccc2F)cc2c1OCCN2Cc1cccnc1	-26	n	u	n	u
CCOC(=O)c1ccc(NC(=O)CSc2nccn2-c2cc(C)cc(C)c2)cc1	-27	n	n	x	u
CCc1nc2nc(C)cc(Nc3cccc(C)c3C)n2n1	-33	n	n	x	u
CC(C)c1noc(CC2CCN(C(=O)Cc3ccc(F)cc3)CC2)n1	-26	n	n	n	n
SMILES	IP6K1 inhibitor	SNCA expr inhib	HEK293 viab	GPT2 inhibitor	IP6K1 conf
C=CCN(Cc1nc(-c2ccccc2)no1)Cc1nccn1C	-38	n	n	n[11.5 µM]	n
O=C(O)c1cccc(CN2C(=O)/C(=C(\c3ccccc3)c3ccc(Cl)cc3)c3ccccc32)c1	-26	x	n	n	21µM
Cc1cccc(C(=O)Nc2ccc(S(=O)(=O)N(Cc3ccccc3)c3ccccc3)cc2)c1	n	n	n	x	x
Cc1ccccc1CN1C(=O)c2ccccc2Sc2ccc(C(=O)O)cc21	n	n	n	x	x
O=c1c(-c2ccc(O)cc2)coc2cc(O[C@@H]3O[C@H](CO)[C@H](O)[C@H](O)[C@H]3O)ccc12	x	u	n	n	x
Cc1ccc(-c2cc3c(=O)n(CCNC(=O)c4cc(C5CC5)[nH]n4)ccn3n2)c(C)c1	n	n	n	n	x
COc1ccccc1C(=O)NC1CCN(Cc2ccc(-c3ccccc3OC)cc2)C1 (centres undefined)	n	x	x	x	x
Cc1ccc(CNc2nc(-c3ccccc3C(F)(F)F)nc3ccccc23)s1	x	x	x	x	n
COC(=O)c1ccc2c(c1)nc(NC(=O)c1ccccc1)n2CCCc1ccccc1	n	x	n	n	x
CC(=O)N1CCN(C(=O)c2nc3sccn3c2-c2ccncc2)CC1	n	n	n	n	x
Cc1nc(-c2cccnc2)sc1C(=O)Nc1ccccc1-c1cn2c(CN3CCOCC3)csc2n1	n	x	n	n	x
O=C(Nc1ccc(Cl)cc1)N1CCCN(c2ccc3nnc(-c4ccccc4)n3n2)CC1	n	x	x	x	x
COc1cccc(CN2C[C@H]3[C@H](C2)[S+](=O)([O-])C(C)(C)C(=O)N3CCOc2ccccc2)c1	n	n	n	n	x
COc1ccc(OCC(=O)NCc2ccc3c(c2)CCN3C(=O)c2ccc(F)cc2)cc1	-36	n	n	x	n
COc1ccccc1CNC(=O)c1ccc2c(c1)nc(C)n2-c1cccc(C)c1	-26	n	n	x	n
O=C(Nc1cnc(N2CCN(c3ccccc3)CC2)c(C(=O)O)c1)c1cccs1	-28	n	n	x	u
COc1ccc(CC(=O)N2CCN(c3nccc(Nc4ccccc4F)n3)CC2)cc1	n	n	n[12.5 µM]	n	x
Cc1ccoc1C(=O)N1C[C@@H](CO)[C@H](c2ccccn2)C1	-40	n	n	n	n
CCCCOc1c(C(=O)c2c(F)cc(C)cc2F)cnc2n[nH]cc12	n	u	n	n	x
COc1ccc(C(=O)N2CCc3nc(C(C)C)nc(-c4ccc(OC)cc4)c3CC2)cc1	n	n	u	n	x
COc1ccc(NC(=O)c2nnn(Cc3ccccc3C)c2N)c(OC)c1	-27	u	n	x	n
CN(Cc1cccs1)c1nc(-c2ccccc2C(F)(F)F)nc2ccccc12	x	x	x	x	n
O=C(C1CCN(c2cnn(CC3CC3)c(=O)c2)C1)N1CCc2ccccc2C1 (centres undefined)	n	n	n	u	x
Cc1ccccc1C(=O)N1CCC(N2C(=O)c3c(c(C)nn3-c3ccccc3)C2C2CC2)CC1 (centres undefined)	n	x	x	x	x
O=c1cc(-c2ccncc2)oc2c(-c3cccc(CO)c3)nccc12	n	n	n	n	x
Cc1nn(-c2ccccc2)c2c1C(C)N(C1CCCN(C(=O)Nc3ccc(Cl)cc3)C1)C2=O (centres undefined)	n	x	x	x	x
Cc1ccc(S(=O)(=O)Nc2cccc(-c3cn4cccc(C)c4n3)c2)cc1	-26	n	n	x	n
Cn1cncc1C(N)(c1ccc(Cl)cc1)c1ccc2c(c1)c(-c1cccc(Cl)c1)cc(=O)n2C (centres undefined)	-26	x	9.5µM	n	u

Bioassay records from PubChem.
